# Data as given in the supplement of paper PMC10849652.
# Targets with a hit are over-represented here; the source holds about 8,800 in all. About 0.5% of all pairs of compound and target were hits. Unmarked numbers belong to inactive results.
# What was measured:
# Experiment in all cases: log2 fold change, soluble protein after heating vs DMSO (PISA); higher = thermal stabilisation; K562 lysate, 10 uM; active = over 0.2 and 3.5 SD of the protein, either way, in both replicates (recomputed)
# alvocidib = compound: CN1CC[C@H](c2c(O)cc(O)c3c(=O)cc(-c4ccccc4Cl)oc23)[C@H](O)C1 [alvocidib]
# How it was run: (§1)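 K562 pellets were dounce-homogenised in PBS pH 7.4 containing 1 mM MgCl2, and the crude extract, at 1 mg/mL protein, was exposed to 10 μM compound for 30 min. Aliquots were heated for 3 min across 48°C-58°C, pooled, brought to 0.5% NP-40 at 4°C and spun at 21,000xg for 90 min, with the supernatant taken as soluble protein. TMTpro 16plex LC-MS/MS with equalised channel sums quantified that protein. Values are log-two fold changes in thermal stability relative to solvent controls, taken from duplicates.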
# Tubastatin A = compound: CN1CCc2c(c3ccccc3n2Cc2ccc(C(=O)NO)cc2)C1 [Tubastatin A]
# How it was run: as §1
# [1] = compound: CNC(=O)C1=CC=CC=C1NC2=NC(=NC=C2Cl)NC3=C(C=C(C=C3)N4CCOCC4)OC
# How it was run: as §1
# defactinib = compound: CNC(=O)c1ccc(Nc2ncc(C(F)(F)F)c(NCc3nccnc3N(C)S(C)(=O)=O)n2)cc1 [defactinib]
# How it was run: as §1
# [2] = compound: CNc1nc(-c2ccc3c(N)n[nH]c3c2)cc(N2C[C@@H](C(=O)NC3CCCCC3)CC[C@H]2C)n1
# How it was run: as §1
# encorafenib = compound: COC(=O)N[C@@H](C)CNc1nccc(-c2cn(C(C)C)nc2-c2cc(Cl)cc(NS(C)(=O)=O)c2F)n1 [encorafenib]
# How it was run: as §1
# [3] = compound: COC(=O)[C@H](CCSC)NC(=O)C1=C(C=C(C=C1)NC[C@H](CS)N)C2=CC=CC=C2
# How it was run: as §1
# alisertib = compound: COc1cc(Nc2ncc3c(n2)-c2ccc(Cl)cc2C(c2c(F)cccc2OC)=NC3)ccc1C(=O)O [alisertib]
# How it was run: as §1
# [4] = compound: COc1cc2nc(-c3cc(F)ccc3O)nc(N[C@@H]3CNC[C@H]3C(C)(C)O)c2cc1OC
# How it was run: as §1
# gefitinib = compound: COc1cc2ncnc(Nc3ccc(F)c(Cl)c3)c2cc1OCCCN1CCOCC1 [gefitinib]
# How it was run: as §1
# lapatinib = compound: CS(=O)(=O)CCNCc1ccc(-c2ccc3ncnc(Nc4ccc(OCc5cccc(F)c5)c(Cl)c4)c3c2)o1 [lapatinib]
# How it was run: as §1
# pictilisib = compound: CS(=O)(=O)N1CCN(Cc2cc3nc(-c4cccc5[nH]ncc45)nc(N4CCOCC4)c3s2)CC1 [pictilisib]
# How it was run: as §1
# crizotinib = compound: C[C@@H](Oc1cc(-c2cnn(C3CCNCC3)c2)cnc1N)c1c(Cl)ccc(F)c1Cl [crizotinib]
# How it was run: as §1
# [5] = compound: C[C@H](C1=CC=C(C=C1)C(=O)NC2=C3C=CNC3=NC=C2)N
# How it was run: as §1
# duvelisib = compound: C[C@H](Nc1ncnc2nc[nH]c12)c1cc2cccc(Cl)c2c(=O)n1-c1ccccc1 [duvelisib]
# How it was run: as §1
# gandotinib = compound: Cc1cc(Nc2cc(CN3CCOCC3)c3nc(C)c(Cc4ccc(Cl)cc4F)n3n2)n[nH]1 [gandotinib]
# How it was run: as §1
# tozasertib = compound: Cc1cc(Nc2cc(N3CCN(C)CC3)nc(Sc3ccc(NC(=O)C4CC4)cc3)n2)n[nH]1 [tozasertib]
# How it was run: as §1
# doramapimod = compound: Cc1ccc(-n2nc(C(C)(C)C)cc2NC(=O)Nc2ccc(OCCN3CCOCC3)c3ccccc23)cc1 [doramapimod]
# How it was run: as §1
# bafetinib = compound: Cc1ccc(NC(=O)c2ccc(CN3CC[C@H](N(C)C)C3)c(C(F)(F)F)c2)cc1Nc1nccc(-c2cncnc2)n1 [bafetinib]
# How it was run: as §1
# [6] = compound: Cc1cccc(CC(=O)N2CCc3c2ccc(-c2cn(C)c4ncnc(N)c24)c3F)n1
# How it was run: as §1
# Sequence of UniProt O14933 (O14933 whole entry, looked up): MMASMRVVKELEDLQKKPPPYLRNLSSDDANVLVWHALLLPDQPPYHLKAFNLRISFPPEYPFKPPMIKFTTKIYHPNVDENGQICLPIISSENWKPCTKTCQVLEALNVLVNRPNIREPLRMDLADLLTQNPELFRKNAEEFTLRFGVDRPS
# Sequence of UniProt Q8WUH2 (Q8WUH2 whole entry, looked up): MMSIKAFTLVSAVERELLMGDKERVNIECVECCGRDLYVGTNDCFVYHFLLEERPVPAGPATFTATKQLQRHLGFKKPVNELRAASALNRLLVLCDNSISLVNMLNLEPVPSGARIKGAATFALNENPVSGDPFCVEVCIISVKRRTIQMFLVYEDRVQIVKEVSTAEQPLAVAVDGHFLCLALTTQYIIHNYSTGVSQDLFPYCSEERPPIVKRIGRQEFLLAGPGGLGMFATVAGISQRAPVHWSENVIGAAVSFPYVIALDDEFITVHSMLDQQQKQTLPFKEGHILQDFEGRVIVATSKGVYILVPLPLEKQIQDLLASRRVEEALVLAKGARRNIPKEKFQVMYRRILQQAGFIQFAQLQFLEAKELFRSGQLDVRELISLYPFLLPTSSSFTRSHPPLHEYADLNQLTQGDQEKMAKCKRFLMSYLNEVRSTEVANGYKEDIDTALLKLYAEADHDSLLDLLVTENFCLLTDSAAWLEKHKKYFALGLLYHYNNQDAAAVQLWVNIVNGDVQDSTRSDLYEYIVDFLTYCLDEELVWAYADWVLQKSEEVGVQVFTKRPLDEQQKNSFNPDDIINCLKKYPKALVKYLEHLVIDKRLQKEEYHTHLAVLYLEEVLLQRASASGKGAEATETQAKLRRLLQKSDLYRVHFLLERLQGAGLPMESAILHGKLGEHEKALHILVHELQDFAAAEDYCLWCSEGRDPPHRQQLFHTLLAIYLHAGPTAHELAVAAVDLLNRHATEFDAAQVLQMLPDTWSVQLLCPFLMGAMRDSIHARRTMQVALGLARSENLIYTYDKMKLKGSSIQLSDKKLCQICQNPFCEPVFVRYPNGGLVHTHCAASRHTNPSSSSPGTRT
# Sequence of UniProt Q96S44 (Q96S44 whole entry, looked up): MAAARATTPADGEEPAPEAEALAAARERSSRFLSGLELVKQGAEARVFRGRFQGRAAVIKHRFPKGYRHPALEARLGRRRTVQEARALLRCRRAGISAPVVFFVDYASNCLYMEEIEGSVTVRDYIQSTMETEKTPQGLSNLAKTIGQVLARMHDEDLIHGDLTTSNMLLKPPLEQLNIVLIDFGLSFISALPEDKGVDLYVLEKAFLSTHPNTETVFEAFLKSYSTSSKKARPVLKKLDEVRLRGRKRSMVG
# Sequence of UniProt Q9NX07 (Q9NX07 whole entry, looked up): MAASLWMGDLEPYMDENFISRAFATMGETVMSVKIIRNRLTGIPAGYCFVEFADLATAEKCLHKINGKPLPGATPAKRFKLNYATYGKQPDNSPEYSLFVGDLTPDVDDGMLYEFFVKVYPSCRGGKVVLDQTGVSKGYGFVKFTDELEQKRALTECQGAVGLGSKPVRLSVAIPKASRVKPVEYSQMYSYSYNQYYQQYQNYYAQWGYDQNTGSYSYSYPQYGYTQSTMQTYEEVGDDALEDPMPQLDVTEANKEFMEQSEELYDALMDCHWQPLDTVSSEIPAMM
# Sequence of UniProt P33981 (P33981 whole entry, looked up): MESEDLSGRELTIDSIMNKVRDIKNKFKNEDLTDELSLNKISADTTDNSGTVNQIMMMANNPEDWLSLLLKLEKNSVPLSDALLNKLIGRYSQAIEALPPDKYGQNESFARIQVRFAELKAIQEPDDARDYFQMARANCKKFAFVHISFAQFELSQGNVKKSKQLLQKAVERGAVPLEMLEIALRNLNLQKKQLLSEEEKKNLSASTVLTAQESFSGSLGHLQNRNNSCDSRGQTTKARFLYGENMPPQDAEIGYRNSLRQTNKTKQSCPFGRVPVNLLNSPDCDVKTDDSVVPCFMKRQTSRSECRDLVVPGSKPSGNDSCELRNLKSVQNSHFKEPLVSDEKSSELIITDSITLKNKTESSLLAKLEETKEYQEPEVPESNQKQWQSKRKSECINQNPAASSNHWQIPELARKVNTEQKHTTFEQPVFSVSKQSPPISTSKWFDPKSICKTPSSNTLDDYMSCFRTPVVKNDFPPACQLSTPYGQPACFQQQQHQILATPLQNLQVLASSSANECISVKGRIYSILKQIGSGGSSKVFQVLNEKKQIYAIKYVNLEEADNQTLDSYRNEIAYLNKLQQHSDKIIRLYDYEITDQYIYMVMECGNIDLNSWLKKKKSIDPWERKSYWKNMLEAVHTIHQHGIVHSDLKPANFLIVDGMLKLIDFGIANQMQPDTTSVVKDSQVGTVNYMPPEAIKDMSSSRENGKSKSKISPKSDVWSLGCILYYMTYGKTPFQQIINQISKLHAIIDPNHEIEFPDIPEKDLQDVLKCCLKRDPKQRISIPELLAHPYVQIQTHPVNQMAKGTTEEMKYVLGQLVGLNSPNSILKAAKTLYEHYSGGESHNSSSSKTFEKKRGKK
# Sequence of UniProt Q9UKI8 (Q9UKI8 whole entry, looked up): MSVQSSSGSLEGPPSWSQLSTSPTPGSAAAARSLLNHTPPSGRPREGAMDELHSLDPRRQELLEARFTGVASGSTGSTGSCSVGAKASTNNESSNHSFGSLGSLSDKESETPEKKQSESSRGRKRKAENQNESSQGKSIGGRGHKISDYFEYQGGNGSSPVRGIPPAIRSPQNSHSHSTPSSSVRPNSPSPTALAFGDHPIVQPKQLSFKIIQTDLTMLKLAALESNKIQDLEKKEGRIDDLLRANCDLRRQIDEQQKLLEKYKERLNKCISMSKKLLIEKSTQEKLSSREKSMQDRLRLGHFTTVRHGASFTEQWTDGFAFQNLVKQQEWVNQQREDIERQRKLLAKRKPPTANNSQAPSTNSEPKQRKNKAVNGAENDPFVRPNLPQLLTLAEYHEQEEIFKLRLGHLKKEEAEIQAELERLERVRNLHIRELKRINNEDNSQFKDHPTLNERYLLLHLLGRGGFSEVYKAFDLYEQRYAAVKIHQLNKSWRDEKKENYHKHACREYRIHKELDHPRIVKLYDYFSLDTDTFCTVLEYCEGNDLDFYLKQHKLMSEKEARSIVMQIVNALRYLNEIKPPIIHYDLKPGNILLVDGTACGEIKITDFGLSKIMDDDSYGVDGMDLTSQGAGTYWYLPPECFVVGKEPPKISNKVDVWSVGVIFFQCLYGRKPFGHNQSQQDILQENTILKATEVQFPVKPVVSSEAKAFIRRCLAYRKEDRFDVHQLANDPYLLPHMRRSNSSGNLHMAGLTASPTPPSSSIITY
# Sequence of UniProt Q07157 (Q07157 whole entry, looked up): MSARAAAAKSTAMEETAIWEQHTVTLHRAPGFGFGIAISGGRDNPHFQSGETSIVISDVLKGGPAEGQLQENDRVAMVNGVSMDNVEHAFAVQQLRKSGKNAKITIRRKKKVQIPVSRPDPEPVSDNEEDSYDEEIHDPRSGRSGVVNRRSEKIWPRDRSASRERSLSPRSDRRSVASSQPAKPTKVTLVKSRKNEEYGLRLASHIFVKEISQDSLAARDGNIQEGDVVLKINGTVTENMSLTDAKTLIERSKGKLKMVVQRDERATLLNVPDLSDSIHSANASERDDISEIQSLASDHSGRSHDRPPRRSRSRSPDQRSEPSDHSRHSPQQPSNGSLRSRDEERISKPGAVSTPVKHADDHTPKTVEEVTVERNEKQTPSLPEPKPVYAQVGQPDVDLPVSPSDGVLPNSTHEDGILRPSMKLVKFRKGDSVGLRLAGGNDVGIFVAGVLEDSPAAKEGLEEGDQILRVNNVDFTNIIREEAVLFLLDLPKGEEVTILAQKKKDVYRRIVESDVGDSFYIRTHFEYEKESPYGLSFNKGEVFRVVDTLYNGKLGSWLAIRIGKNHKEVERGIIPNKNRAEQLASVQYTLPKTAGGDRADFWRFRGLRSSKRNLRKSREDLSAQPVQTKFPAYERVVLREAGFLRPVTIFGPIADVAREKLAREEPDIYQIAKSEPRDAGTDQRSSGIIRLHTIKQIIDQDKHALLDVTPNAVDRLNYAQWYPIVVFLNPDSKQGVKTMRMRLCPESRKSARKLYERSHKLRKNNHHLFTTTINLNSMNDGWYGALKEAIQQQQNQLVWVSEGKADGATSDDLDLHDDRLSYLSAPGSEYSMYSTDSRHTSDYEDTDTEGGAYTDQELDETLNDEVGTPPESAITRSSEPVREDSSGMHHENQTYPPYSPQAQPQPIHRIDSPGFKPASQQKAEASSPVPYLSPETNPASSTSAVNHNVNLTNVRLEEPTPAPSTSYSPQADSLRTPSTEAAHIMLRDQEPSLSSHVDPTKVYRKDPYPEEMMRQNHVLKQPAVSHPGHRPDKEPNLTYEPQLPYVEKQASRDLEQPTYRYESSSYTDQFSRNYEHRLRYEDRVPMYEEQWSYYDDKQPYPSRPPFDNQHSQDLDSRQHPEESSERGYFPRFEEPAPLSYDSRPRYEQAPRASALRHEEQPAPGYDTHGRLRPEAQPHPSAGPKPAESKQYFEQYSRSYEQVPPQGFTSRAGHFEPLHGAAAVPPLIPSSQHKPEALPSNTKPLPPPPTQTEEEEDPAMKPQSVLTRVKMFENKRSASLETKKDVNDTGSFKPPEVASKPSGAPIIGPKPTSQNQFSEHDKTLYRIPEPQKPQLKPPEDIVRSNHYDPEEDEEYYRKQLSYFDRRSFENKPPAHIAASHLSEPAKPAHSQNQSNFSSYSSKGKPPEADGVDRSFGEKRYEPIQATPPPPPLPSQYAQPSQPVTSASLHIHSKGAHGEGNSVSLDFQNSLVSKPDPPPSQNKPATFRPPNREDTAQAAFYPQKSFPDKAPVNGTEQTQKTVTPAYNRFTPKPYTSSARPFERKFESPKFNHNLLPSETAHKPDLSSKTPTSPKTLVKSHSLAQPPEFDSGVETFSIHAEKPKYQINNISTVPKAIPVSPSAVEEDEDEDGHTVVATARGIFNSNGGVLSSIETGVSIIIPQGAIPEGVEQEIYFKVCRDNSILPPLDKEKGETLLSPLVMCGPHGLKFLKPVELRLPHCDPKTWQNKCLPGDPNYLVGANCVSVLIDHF
Target,log2 fold change (alvocidib),log2 fold change (Tubastatin A),log2 fold change [1],log2 fold change (defactinib),log2 fold change [2],log2 fold change (encorafenib),log2 fold change [3],log2 fold change (alisertib),log2 fold change [4],log2 fold change (gefitinib),log2 fold change (lapatinib),log2 fold change (pictilisib),log2 fold change (crizotinib),log2 fold change [5],log2 fold change (duvelisib),log2 fold change (gandotinib),log2 fold change (tozasertib),log2 fold change (doramapimod),log2 fold change (bafetinib),log2 fold change [6]
TRNAU1AP (UniProt Q9NX07),-0.059,-0.08,0.015,-0.192,-0.039,0.045,0.034,0.098,-0.007,-0.019,0,-0.091,-0.019,-0.221,-0.058,0.042,-0.018,0.031,-0.001,0.061
TLK1 isoform 2 (UniProt Q9UKI8),-0.05,-0.092,0.046,0.16,0.023,-0.045,-0.14,-0.028,0.05,0.01,-0.047,0.135,-0.061,-0.032,-0.048,0.456 (active),0.014,0.011,-0.014,0.022
TTK (UniProt P33981),-0.004,-0.141,0.616 (active),0.434 (active),0.101,0.004,-0.02,0.078,0.103,-0.102,0.061,0.142,-0.008,0,-0.031,0.058,-0.054,0.143,-0.068,0.024
TJP1 isoform 2 (UniProt Q07157),-0.011,0.047,-0.02,-0.018,0.043,-0.013,0.011,-0.007,0.007,-0.017,-0.015,-0.028,0.016,-0.065,-0.014,0.075,-0.002,0.014,-0.062,0.111
UBE2L6 (UniProt O14933),0.034,-0.051,0.082,0.065,-0.005,0.06,-0.36 (active),0.004,-0.026,0.092,0.059,0.062,-0.014,0.088,0.033,-0.105,0.109,-0.013,-0.267,-0.024
TP53RK (UniProt Q96S44),-0.012,0.054,-0.037,0.019,-0.026,0.028,0.025,0.001,0.002,-0.042,-0.011,0.026,0.042,0.042,-0.029,-0.041,-0.01,-0.029,-0.032,0.035
TGFBRAP1 (UniProt Q8WUH2),-0.026,-0.153,0,0.005,-0.012,-0.015,-0.174,0.011,-0.025,-0.025,-0.029,-0.021,-0.034,-0.001,-0.03,-0.138,0.052,0.028,-0.056,-0.007
